# Measurements from article PMC5540273 (PLoS ONE, 2017).
# Columns and labels:
# Details in all cases: concentration: 1 μM, replicates: in singlicate; n = 1
# [1] = test system: SRMS
# [2] = test system: SRPK1
# [3] = test system: SRPK2
# [4] = test system: SRPK3
# [5] = test system: STK16
# [6] = test system: STK33
# [7] = test system: STK35
# [8] = test system: STK36
# [9] = test system: STK39
# [10] = test system: SYK
# 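Note: KINOMEscan kinase panel screen.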
Compound,%Inh [1] [%],%Inh [2] [%],%Inh [3] [%],%Inh [4] [%],%Inh [5] [%],%Inh [6] [%],%Inh [7] [%],%Inh [8] [%],%Inh [9] [%],%Inh [10] [%]
CC(C)(C)c1ccc(-n2cnc3c(N)ncnc32)cc1 [SKF-97263],14,29,0,31,0,0,11,11,0,0
Cc1ccc(O)cc1Nc1cc(C(F)(F)F)nc2ccc(-c3ccncc3)cc12 [GW630823],0,7,0,0,28,24,0,0,0,8
COc1ccc(Nc2nccc(N3CCC(NC(=O)Nc4ccc5c(c4)OCO5)C3)n2)cc1 (centres unmarked) [GSK1379745],0,29,3,17,0,3,8,0,17,40
Cl.c1ccc(Cn2ncc3cc(Nc4ncnc5ccccc45)ccc32)cc1 [GW273749],0,16,0,0,40,0,0,0,0,18
CS(=O)(=O)CCNCc1nc(-c2ccc3ncnc(Nc4ccc(OCc5cccc(F)c5)c(Cl)c4)c3c2)cs1.Cl [GW583340],0,2,0,0,8,0,0,0,1,18
